Bioassay records (PubChem BioAssay)
Luciferase inh: blocks purified firefly luciferase enzyme activity; P08659; purified P. pyralis luciferase, luminescence, biochemical; Potency, µM (series often up to 115 µM), actives largely listed as inhibitors; actives 2.5% (n = 76,000); note: nearly all actives have a fitted effect of over 65% in size
Target sequence (P08659 whole entry, looked up): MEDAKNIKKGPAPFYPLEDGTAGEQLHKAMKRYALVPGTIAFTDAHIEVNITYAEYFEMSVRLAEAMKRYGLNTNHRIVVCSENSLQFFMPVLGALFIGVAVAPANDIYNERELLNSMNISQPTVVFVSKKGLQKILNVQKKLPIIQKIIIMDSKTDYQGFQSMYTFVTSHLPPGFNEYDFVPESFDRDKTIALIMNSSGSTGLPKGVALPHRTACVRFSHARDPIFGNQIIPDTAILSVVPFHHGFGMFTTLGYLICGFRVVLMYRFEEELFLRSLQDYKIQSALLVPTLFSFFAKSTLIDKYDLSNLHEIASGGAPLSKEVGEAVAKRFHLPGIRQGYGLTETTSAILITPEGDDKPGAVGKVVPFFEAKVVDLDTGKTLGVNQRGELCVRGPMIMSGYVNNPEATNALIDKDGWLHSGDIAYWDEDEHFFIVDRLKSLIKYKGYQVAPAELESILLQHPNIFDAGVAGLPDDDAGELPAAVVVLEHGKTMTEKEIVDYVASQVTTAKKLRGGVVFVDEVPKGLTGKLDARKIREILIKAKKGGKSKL
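Inhibitors were tested against purified firefly luciferase in a biochemical, low-substrate format (both substrates at 10uM) and luminescence measured with a CCD imager.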
NPR1 antag: blocks ANP-stimulated signaling of human Npr1 receptor; actives 1.6% (n = 76,000); Potency, µM (highest dose often 46.3 µM), without a hit: at the highest dose activity change, negative = inhibition, most hits filed as inhibitors; HEK293 hNpr1 GloSensor cGMP, ANP-stimulated luminescence; calls by dose curve; note: nearly all actives have a fitted effect of over 60% in size
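HEK293 cells stably expressing human Npr1 and cGMP GloSensor pGS-40F, loaded 2 h with 2% GloSensor reagent, given compound 30 min at room temperature. Luminescence read before and 20 min after 0.1 nM hNppA.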
NIH3T3 tox: cytotoxic compounds in NIH 3T3 cells. NIH 3T3 viability, CellTiter-Glo ATP luminescence, 48-72 h. actives 4.3% (n = 94,000). Potency, µM (titrated, usually from 96.7 µM), inactives show top-dose activity change, negative = cytotoxicity, actives largely listed as inhibitors; note: nearly all actives have a fitted effect of over 55% in size
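Viability of NIH 3T3 cells after 48 or 72 hr compound treatment at 37 °C was assessed by CellTiter-Glo, with luminescence imaged following a 10 min room-temperature step.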
HEK293 tox: cytotoxic compounds in HEK 293 cells; HEK 293 viability, ATP luminescence (CellTiter-Glo), 48-72 h; Potency, µM (top dose mostly 115 µM), for the others: top-dose activity change, negative = cytotoxicity, most hits filed as inhibitors; actives 6.6% (n = 94,000); note: nearly all actives have a fitted effect of over 60% in size
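ATP-coupled CellTiter-Glo luminescence served as viability read-out, recorded 10 min after reagent addition at room temperature. HEK 293 cells, 250 cells/well, had been incubated with pintool-transferred compound for 48 or 72 hr at 37 degree Celsius.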
Starred values were filed as active, the others as inactive; i = inactive; ? = inconclusive; nt = not tested or not shown; ! = not active in a repeat; [ ] = dose if it differs, or a comment. An excerpt weighted towards active compounds, which were near 11% of everything screened. Unless noted, calls come from the whole dose curve; as a rule, active = well fitted curve in the direction sought with a large enough effect; inconclusive = small, poorly fitted or top-dose-only effect, or another doubt; inactive = no such curve, though single readings can be large; an effect the other way counts as inactive or inconclusive. % is set by controls: 0 for no effect and ±100 for the full control effect; potency is the fitted concentration of half-maximal effect.

SMILES	Luciferase inh	NPR1 antag	NIH3T3 tox	HEK293 tox
O=C(C1CC1)N1CCN(c2ccnc3ccnn23)CC1	nt	nt	-2.9%[138 µM]	4.1%[172 µM]
CNC(=O)c1cc(C2CC2)nc2c1c(C1CCCN1C(=O)c1c(C)noc1C)nn2C (centres undefined)	nt	nt	-11.8%	-11.0%
COc1ccc(-c2cc(C(=O)NCc3c(C)cc(C)[nH]c3=O)c3c(c2)N(C(C)C)CCO3)cc1	i	-5.4%	?	28.2µM*
CC1=C[C@@H](CNCc2cccnc2)[C@H](C(C)C)C[C@H]1Cc1nnc(-c2ccccc2)o1	i	-14.3%[70.6 µM]	?	79.4µM*
CC(C)(Oc1nn(Cc2cccc(Cl)c2)c2ccccc12)C(=O)NC1CCOCC1	i	-25.8%[70.6 µM]	?	89.1µM*
O=C(c1cccnc1)N1CCCC(n2cc(-c3nc(-c4ccccc4)no3)nn2)C1 (centres undefined)	i	?	-39.7%	?
COc1ccc(NC(=O)c2cnc3n[nH]c(-c4ccc(OC)cc4C)c3n2)cc1	i	3.7%[70.6 µM]	44.7µM*	?
CN(Cc1ccccc1)Cc1cn([C@H]2CO[C@H]3[C@@H]2OC[C@@H]3NCc2ccccc2)nn1	i	-1.8%[70.6 µM]	?	?
Cn1cc(-c2cccc(CCOc3cnc4c(ccn4CC(=O)O)c3)c2)cn1	70.8µM*	3.0%[70.6 µM]	?	-0.5%[172 µM]
COc1cccc(-c2cc(C(=O)N[C@@H](C)c3ncccc3C)[nH]n2)c1	?	-5.6%	?	?
CN(Cc1cccnc1)C1CCCc2ccccc21 (centres undefined)	i	-0.3%[70.6 µM]	?	56.2µM*
Cc1ccc([S+](=O)([O-])NC2CCN(Cc3cccc(-c4cccs4)c3)CC2)cc1	nt	nt	11.2µM*	?
OCCC1CN(Cc2cccn2-c2nccs2)CCN1Cc1ccc(F)c(F)c1 (centres undefined)	i	-5.6%	-24.4%	?
COc1ccc2nc([C@H]3CCN(Cc4cccc(Cl)c4)C3)[nH]c2c1	i	?	?	?
C[S+](=O)([O-])c1ccc(-c2ncc3c(n2)OCCN(c2ccccc2)C3=O)cc1	?	3.3%[70.6 µM]	?	?
O=C(Cn1ccn2nc(-c3ccc(F)cc3)c(CO)c2c1=O)Nc1cccc(Br)c1	i	-2.6%	?	44.7µM*
Cc1cc(-c2cc3c(cn2)CN(Cc2ccc4[nH]ccc4c2)CCN3)ccn1	44.7µM*	?	?	70.8µM*
CC(C)c1noc(-c2cccn3c(CNC(=O)C(C)c4ccccc4)nnc23)n1 (centres undefined)	i	-24.1%	-21.8%	-16.0%
CNC(=O)c1cc(C)nc2onc(C3CCCN(C(=O)c4ccc(F)cc4)C3)c12 (centres undefined)	nt	nt	-16.2%	-5.1%
O=C(Nc1ccc2n(c1=O)C[C@H]1C[C@@H]2CN(C(=O)Nc2ccc(F)cc2)C1)c1ccccc1	i	1.3%	22.4µM*	-6.3%
Cc1ccc(C(=O)N2CCC(n3cc(-c4nc(-c5ccccc5)no4)nn3)CC2)s1	i	?	?	44.7µM*
NCc1ccccc1-c1ccc(O)cc1	nt	nt	-28.2%[138 µM]	-14.4%[172 µM]
Cc1ccccc1-c1nccc2c(=O)cc(C3=CCOCC3)oc12	i	0.7%[70.6 µM]	?	?
Cc1nn(-c2ccccc2)c2c1C(C)N(C1CCN(C(=O)c3cccc(C(F)(F)F)c3)CC1)C2=O (centres undefined)	nt	nt	?	44.7µM*
O=C(Cc1ccc(F)cc1)NC1CCN(Cc2cccc(-c3cccs3)c2)CC1	nt	nt	-12.3%	-1.2%
SMILES	Luciferase inh	NPR1 antag	NIH3T3 tox	HEK293 tox
COCCC1(N(C)C)CCN(C(=O)CC2CCCCC2)CC1	i	-1.5%	i	i
CC(C)N1C(=O)C(CC(=O)N(C)Cc2cccnc2)=C2CCCCC21 (centres undefined)	i	-10.7%	4.4%	-0.7%
COc1cccc(C(=O)N2CCC3(CC2)CC(c2cccc(C(F)(F)F)c2)=NO3)c1	nt	nt	?	44.7µM*
COCC(=O)N1CC(N2C(=O)c3c(c(C)nn3-c3ccccc3)C2C)C1 (centres undefined)	nt	nt	-17.8%	3.1%
Cc1cccc2c1nc1n2[C@@H](CNS(=O)(=O)c2ccc(F)cc2)COC1	i	?	?	?
COc1ccc(Nc2ccnc(N3CCN([S+](=O)([O-])c4cccc(C(F)(F)F)c4)CC3)n2)cc1	nt	nt	?	31.6µM*
COc1ccc(-c2nccc3c(=O)cc(N4CCOCC4)oc23)cc1OC	i	-1.0%[70.6 µM]	10µM*	?
Cc1nn(-c2ccccc2)c2c1C(C(C)C)N(C1CN(C(=O)C3CCCC3)C1)C2=O (centres undefined)	nt	nt	39.8µM*	44.7µM*
O=C1[C@@H]2C[C@@H](CN2C2COC2)Oc2ccccc2N1Cc1ccc(OC(F)(F)F)cc1	i	-15.5%[70.6 µM]	?	100µM*
Cc1ccccc1-c1nc(-c2c(C)noc2C)cc2cc(CN(C)C)oc12	i	3.9%[70.6 µM]	28.2µM*	?
CN1C(=O)C(CC(=O)NCC2CCN(Cc3ccc(F)cc3)CC2)=C2CCCCC21 (centres undefined)	i	13.3%	-4.2%	1.3%
COc1ccc(-n2cc(CN3CCN(C)C(C)C3)c(-c3cccc(F)c3)n2)cc1 (centres undefined)	?	-4.4%	31.6µM*	35.5µM*
Cc1ccc(C(=O)NC2CCN(Cc3cccc(-c4cccs4)c3)CC2)cc1	nt	nt	-28.7%	?
Cc1cnc(C(=O)N2CCC(N3C(=O)C4(CCCC4)C3c3ccccc3)CC2)cn1 (centres undefined)	i	6.2%	-25.3%	-23.4%
COc1ccc([C@H]2C[C@@H](O)[C@@H](O)[C@@H]2NC(=O)c2nc3ccccc3s2)cc1	44.7µM*	-26.0%[70.6 µM]	-26.6%[138 µM]	?
COc1ccccc1-c1ccc(C(=O)N2CCC(C(=O)N3CCOCC3)CC2)cc1	nt	nt	i	i
CN(C)c1ccc(CN2CC[C@H](c3nc4cc(Cl)ccc4o3)C2)cc1	?	?	112µM*	?
COc1ccc(C(=O)NCCC2CCN(C(=O)Nc3cccc(F)c3)CC2)cc1	nt	nt	-25.0%	-14.8%
O=C1COc2ccc(Nc3ccccc3F)nc2CN1Cc1ccc(F)cc1	i	-17.5%[70.6 µM]	?	79.4µM*
COc1ccc(-c2cc(-c3ccc4cn[nH]c4c3)cn3cncc23)cc1	?	-14.5%[70.6 µM]	79.4µM*	70.8µM*
COc1ccc(CC(=O)NC2CCCc3c2[nH]c2c(Cl)cccc32)cc1OC (centres undefined)	i	?	12.6µM*	28.2µM*
Cc1ccsc1C(=O)N1CCCN(c2cc(-c3ccc(Cl)cc3)[nH]n2)CC1	i	?	?	31.6µM*
CN1Cc2nc(-c3cnn(Cc4ccccc4)c3)ccc2OCC1=O	i	-4.6%[70.6 µM]	?	?
Cc1noc(C)c1-c1cc2cc(CO)oc2c(NC2CCOCC2)n1	i	-18.8%[70.6 µM]	25.1µM*	?
COc1ccccc1CC(=O)Nc1ccc2ncnc(N3CCCC3)c2c1	i	-2.7%	-18.7%	?
SMILES	Luciferase inh	NPR1 antag	NIH3T3 tox	HEK293 tox
COc1ccccc1CNC(=O)c1cc2n(n1)CC(c1ccc(Cl)cc1)OC2 (centres undefined)	i	?	?	39.8µM*
CCOc1ccc(C(=O)N2CCC[C@H]2c2nc(-c3ccccc3Cl)no2)cc1	?	-12.9%	20µM*	?
CN(C)c1ccc(CN2CC[C@H](c3nc4c(C(N)=O)cccc4[nH]3)C2)cc1	i	?	100µM*	70.8µM*
Cc1ccc(C(=O)N2CC(Oc3ccc(F)cc3F)C2)cc1	nt	nt	-19.8%	-11.6%
Cc1nc(C2CC(O)C2)cc(N2CCN(c3ccc(F)c(Cl)c3)CC2)n1 (centres undefined)	i	?	?	17.8µM*
COc1cc(CN2CCC(C)(NC(C)=O)CC2)cc(NCc2ccccc2)c1	i	1.7%[70.6 µM]	-9.7%[138 µM]	?
